Screening results as filed in PubChem BioAssay.
NPR1 antag: antagonists of human natriuretic peptide receptor Npr1. HEK293 hNpr1 GloSensor cGMP, ANP-stimulated luminescence. Potency, µM (doses to about 46.3 µM), without a hit: top-dose activity change, negative = inhibition, most hits filed as inhibitors. P16066. hit rate 1.6% among 76,000; calls by dose curve; further: nearly all actives have a fitted effect of over 60% in size
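Compound pre-incubated 30 min at room temperature on GloSensor-loaded HEK293 cells stably carrying hNpr1 and the pGS-40F cGMP biosensor. Stimulation uses hNppA at 0.1 nM final; luminescence is taken at baseline and 20 min post-agonist.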
HEK cytotox: HEK 293 cell cytotoxicity; hit rate 6.6% among 94,000; Potency, µM (highest dose often 115 µM), for the others: at the highest dose activity change, negative = cytotoxicity, most hits filed as inhibitors; AID 1345083; HEK 293 viability, ATP luminescence (CellTiter-Glo), 48-72 h; further: nearly all actives have a fitted effect of over 60% in size
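HEK 293 seeded at 250 cells/well receive compound via pintool. After 48 or 72 hr at 37 degree Celsius, 5% CO2 and 95% humidity, CellTiter-Glo is dispensed and luminescence read following 10 min at room temperature.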
FLuc inh: inhibitors of firefly (Photinus pyralis) luciferase | Potency, µM (highest dose often 115 µM), actives largely listed as inhibitors | P08659 | AID 1347043 | hit rate 2.5% among 76,000 | purified P. pyralis luciferase, luminescence, biochemical; further: nearly all actives have a fitted effect of over 65% in size
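FLuc 10nM, D-luciferin 10uM, ATP 10uM, Mg acetate 10mM, Tris acetate pH 7.5, Tween/BSA; cpd qHTS; enzyme added last; CCD luminescence.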
NIH3T3 tox: NIH 3T3 cell cytotoxicity. Potency, µM (series often up to 96.7 µM), inactives show at the top dose activity change, negative = cytotoxicity, usual class: inhibitors. hit rate 4.3% among 94,000. AID 1345082. NIH 3T3 viability, CellTiter-Glo ATP luminescence, 48-72 h; further: nearly all actives have a fitted effect of over 55% in size
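Viability of NIH 3T3 cells after 48 or 72 hr compound treatment at 37 °C was assessed by CellTiter-Glo, with luminescence imaged following a 10 min room-temperature step.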
The depositor's hits bear a star; i = inactive; ? = inconclusive; / = not tested or not shown; [ ] = dose if it differs, or a comment. In the library only some 11% were active in any assay of this set; here they are far more common. Unless noted, the call rests on the fitted dose curve; in most records, active means well fitted curve in the direction sought with a large enough effect; inconclusive means small, poorly fitted or top-dose-only effect, or another doubt; inactive means no such curve, though single readings can be large; an effect the other way counts as inactive or inconclusive. On the % scale 0 is the no-effect control and ±100 the full control effect; potency means the concentration at half of the fitted maximal effect.

SMILES	NPR1 antag	HEK cytotox	FLuc inh	NIH3T3 tox
CN1CCC2(C1)CN(Cc1ccccc1)c1ccc(C(=O)NC3COC3)cc12 (centres undefined)	4%[70.6 µM]	?	i	-7%[138 µM]
COc1cccc(C(=O)N2CCN(c3cc(-c4cccs4)[nH]n3)CC2)c1OC	-1%	?	i	?
O=C1NCCCc2[nH]c(-c3csc(-c4ccccc4)n3)nc21	-4%	?	25µM*	?
COCC(=O)N1CCCN(c2ccc3nnc(-c4ccccc4)n3n2)CC1	/	?	/	-11%
COc1cccc(-c2ccc(CN3CCCC(N[S+](=O)([O-])c4ccccc4)C3)cc2)c1 (centres undefined)	/	22µM*	/	40µM*
O=C(Nc1ccc(F)cc1)c1ccc2nc(-c3ccncc3)oc2c1	/	-34%[172 µM]	/	-22%[138 µM]
O=C(c1ccc2c(c1)OCO2)N1CCN(c2cc(-c3ccc(F)cc3)[nH]n2)CC1	?	?	i	14µM*
COc1ccccc1CNC(=O)[C@@H]1Cc2c[nH]c3cccc(c23)[C@H](CC(C)C)N1	-20%[70.6 µM]	35µM*	i	28µM*
O=C(Cc1ccc(N(Cc2ccc(F)cc2)C(=O)c2ccco2)cc1)NCc1ccc(F)cc1	-28%	25µM*	i	40µM*
O=C(NCC(F)F)C1CCCN1Cc1ccc(-c2cncnc2)cc1 (centres undefined)	/	-4%	/	-12%
CCC(=O)N1CCN(c2nc3c(s2)CC(C(=O)N2CCCCC2)CC3)CC1 (centres undefined)	-4%	-22%	i	-18%
Cc1nc(CN2Cc3nc(-c4ccccc4)ccc3OCC2=O)cs1	5%[70.6 µM]	-24%[172 µM]	i	?
CC1=C[C@@H](CN2CCCCC2)[C@H](C(C)C)C[C@H]1Cc1nnc(-c2cncn2C)o1	2%[70.6 µM]	100µM*	i	?
O=C1CC(c2ccccc2)N(C(=O)CNC(=O)Nc2ccccc2)CCCCCN1 (centres undefined)	0%	-16%	i	-11%
COc1ccc(Nc2ccnc(N3CCCC(C(=O)NCc4ccccc4)C3)n2)cc1 (centres undefined)	/	40µM*	/	35µM*
Cc1ccccc1C(=O)N1CCCC(C(=O)N2CCC(c3nc4ccncc4[nH]3)C2)C1 (centres undefined)	/	-6%	/	-24%
CC(C)(C)C(=O)N1CCC(C(=O)N2CCC(c3nc4ncccc4[nH]3)CC2)C1 (centres undefined)	/	1%	/	-9%
O=C(CC1CCCCC1)N1CCCC(c2noc(COc3ccccc3)n2)C1 (centres undefined)	?	?	i	40µM*
CN(C)c1nc2c(c(=O)[nH]1)CCN(Cc1ccc(Cl)c(F)c1)CC2	-11%	-5%	i	-19%
CCOc1ccc(CN2CCOc3ccc(C(=O)NCc4ccccc4F)cc3C2)cc1	?	40µM*	i	?
CCc1ccc(CNC(=O)C2CCN(C(=O)c3ncn4c3COC(c3ccccc3)C4)CC2)cc1 (centres undefined)	4%	1%	35µM*	-12%
COc1ccc(-c2cc3c(=O)n(CCNC(=O)c4ccc5c(c4)OCO5)ccn3n2)cc1	-2%	-17%	i	?
CN(c1ccccc1)c1ccc2nnc(-c3cc(C(=O)NCC4CCCO4)ccn3)n2n1 (centres undefined)	-4%[70.6 µM]	-24%[172 µM]	i	?
N#Cc1cccc(NC(=O)O[C@@H]2CO[C@H]3[C@@H]2OC[C@@H]3Nc2nccc(-c3cccc(C#N)c3)n2)c1	-1%	?	i	-13%
COc1ccccc1N1CCCc2ncc(C(=O)Nc3cccc(C(F)(F)F)c3)cc21	-19%[70.6 µM]	?	i	?
SMILES	NPR1 antag	HEK cytotox	FLuc inh	NIH3T3 tox
Clc1cccc(CN2CC(CNc3cccnc3)C3(C2)CN(c2ccccc2)C3)c1 (centres undefined)	-20%[70.6 µM]	?	i	?
CNC(=O)C(C)(C)N1CCC[C@H]1C(=O)N1CCc2ccccc2C1	-8%[70.6 µM]	?	i	-9%[174 µM]
COc1ccc(CN2Cc3[nH]cnc3C[C@H]2C(=O)N(C)Cc2ccccc2)c2ccccc12	-26%	40µM*	i	?
Cc1ccc(S(=O)(=O)N2CCN(C3CCN(Cc4ccccn4)C3=O)CC2)c(C)c1 (centres undefined)	3%	-17%	i	-22%
Cc1cc(C(=O)N2CC(Oc3ccc(-c4nc(-c5ccccc5)no4)cc3)C2)n(C)n1	5.6µM*	11µM*	?	?
CNC(=O)C1CCCN(Cc2cccc(-c3ccc(F)cc3F)c2)C1 (centres undefined)	/	63µM*	/	?
O=C(NCc1ccccc1)N1CCC(O)(c2csc(CN3CCc4ccccc4C3)n2)CC1	2%	?	i	?
COc1ccc2c(c1)OC[C@@H]1CN(CCC#N)C(=O)CCN(C(=O)c3ccc(F)cc3)[C@H]21	/	-24%	/	?
COc1ccc(CNC(=O)C2CCN(c3nccc(Nc4ccc(OC)cc4)n3)CC2)cc1	/	45µM*	/	40µM*
COCCNC(=O)c1cccc2c1CCN2C(=O)C1CC1	8%	-2%	i	2%
COc1cccc(CN2Cc3nc(OCc4ccc(F)cc4)ccc3OCC2=O)c1	?	100µM*	i	?
Cc1ccc(C)c(Cn2ccn3nc4c(c3c2=O)CCCC4)c1	-1%	40µM*	i	?
O=C1COc2ccc(-c3ccccc3F)nc2CN1Cc1ccccc1	-20%[70.6 µM]	?	i	?
COCCNC(=O)CCc1c(C)nn(-c2ccc(F)cc2)c1Oc1ccc(F)cc1F	-6%	?	i	25µM*
CCOCCOC1CCN(C(=O)Nc2ccc(C(=O)OC)cc2)CC1	-2%	-15%	i	?
COc1cc(Cl)ccc1C(=O)N1CCC(Cc2nc(C(C)C)no2)CC1	-19%	?	i	?
Cn1cnc(C(=O)N2CCC(Cc3ccc(C(=O)N4CCOCC4)cc3)CC2)c1	3%	3%	i	-15%
COc1ccc(C(=O)N2CCC(c3n[nH]c(=O)n3-c3ccc(C)cc3)CC2)cn1	0%	-4%	i	28µM*
O=C(CC1CCCC1)N1CCCC(c2noc(COc3ccccc3)n2)C1 (centres undefined)	-29%	?	i	?
O=C(Cc1ccc(F)cc1)NC1CCN(Cc2cccc(-c3cccs3)c2)CC1	/	-1%	/	-12%
COc1ccc(C(=O)N[C@H]2C[C@H]3C(=O)NC[C@@H](CCC(=O)NCc4ccccc4)N3C2)cc1	-8%	i	i	-14%
CC(C(=O)NCc1ccccc1)N1C(=O)COc2ccc(C(=O)COc3ccc(Cl)cc3)cc21 (centres undefined)	-3%	89µM*	i	?
Cc1cc(C)cc(-c2ccccc2CN)c1	/	112µM*	/	?
COc1ccc(CNC(=O)c2cc(-c3ccc(F)cc3)nc3c2cnn3C)cc1	/	45µM*	/	40µM*
